# The list shows a part of the results. Values without a mark were called inactive.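 How the source made its calls: active means activation above 30% in triplicate retests at 2 µM, then confirmed by visual review of the well images; inactive means the rest.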
# Assay: potentiators of TNFa-induced VCAM1 expression, confirmation, imaging, HUVEC, triplicate retest (AID 1034);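 further: scaled per plate between unstimulated and TNFa-stimulated DMSO control wells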
# Conditions: HUVEC TNFa-stimulated VCAM-1 immunofluorescence imaging; at 2 µM; active compounds read high
compound,measurement,value
COC(=O)CN1C(=O)C2(C(C(=O)OC)=C(N)Oc3ccccc32)C2=C1CC(C)(C)CC2=O (stereo unspecified),activation,-16.1%

# Reference: PubChem BioAssay AID1034 (Columbia University Molecular Screening Center, 2008)
